Bioassay records deposited in PubChem BioAssay by National Center for Advancing Translational Sciences (NCATS).
Rows were chosen to be rich in hits. Some 0.53% of all compounds tested hit in one or more screens of this group.
Vif-APOBEC3G blk = blocks the Vif interaction with human APOBEC3G | HeLa A3G-eYFP + Vif (tagged APOBEC3G with the HIV-1 protein that degrades it), YFP fluorescence, overnight | Potency, µM (titrated, usually from 46.1 µM), most hits filed as inhibitors | hit rate 0.076% among 410,000; also: nearly all actives have a fitted effect of over 60% in size
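Read-out is eYFP fluorescence (Ex 488/Em 500-530) from Vif-expressing HeLa A3G-eYFP cells; more signal means A3G escaped Vif-mediated degradation. Cells plated overnight, compound pinned in, incubated overnight at 37 deg C.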
Vif-A3F inh = blocks the Vif interaction with APOBEC3F; HeLa A3F-eYFP + Vif (tagged APOBEC3F with the HIV-1 protein that degrades it), YFP fluorescence increase; Potency, µM (top dose mostly 46.1 µM); hit rate 0.2% among 390,000; AID 602313; also: nearly all actives have a fitted effect of over 65% in size
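Fluorescence increase (Ex 488/Em 500-530) after overnight compound treatment at 37 deg C flags inhibition of Vif-driven A3F-eYFP loss in stable HeLa A3F-eYFP/Vif cells seeded overnight beforehand.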
IL-2 act = activators of IL-2 | activation, % (series mostly up to about 46 µM) | hit rate 0.065% among 360,000 | AID 652025 | IL-2 activation reporter assay, cell-based qHTS; stimulated with anti-CD3/CD4/CD28 beads; in transgenic mouse T cells; in the data active = activation above about 50%; inconclusive = mostly about 30% to 49%
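EGFP and DsRed fluorescence is measured by plate cytometry in unstimulated transgenic mouse T cells exposed to compound for 60 minutes, then stimulated 18 hours at 37 degrees C with anti-CD3/anti-CD4 beads plus anti-CD28.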
PKM2 act = increases activity of human pyruvate kinase M2; P14618; purified PKM2, Kinase-Glo ATP luminescence, activation; response scale: 0% is enzyme alone, no compound; Potency, µM (doses to about 57.5 µM), usual class: activators; hit rate 0.34% among 260,000; also: nearly all actives have a fitted effect of over 55% in size
Target sequence (P14618 whole entry, looked up): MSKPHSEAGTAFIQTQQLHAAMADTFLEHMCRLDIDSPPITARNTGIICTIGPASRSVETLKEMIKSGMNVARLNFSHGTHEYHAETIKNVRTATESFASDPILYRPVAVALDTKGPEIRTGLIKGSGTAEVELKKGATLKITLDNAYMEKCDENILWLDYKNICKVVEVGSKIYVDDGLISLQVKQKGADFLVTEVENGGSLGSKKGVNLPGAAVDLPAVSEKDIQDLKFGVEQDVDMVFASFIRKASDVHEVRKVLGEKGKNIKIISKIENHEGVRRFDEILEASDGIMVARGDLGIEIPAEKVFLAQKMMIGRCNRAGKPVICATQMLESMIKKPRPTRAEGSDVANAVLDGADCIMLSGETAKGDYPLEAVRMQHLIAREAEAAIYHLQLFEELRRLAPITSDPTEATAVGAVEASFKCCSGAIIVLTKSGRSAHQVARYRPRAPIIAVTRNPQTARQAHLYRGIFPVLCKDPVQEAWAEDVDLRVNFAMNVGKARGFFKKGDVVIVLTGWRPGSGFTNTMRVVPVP
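hPK-M2, >95% pure; 0.1 mM ADP / 0.5 mM PEP final; imidazole pH7.2 buffer w/ 7 mM MgCl2, 50 mM KCl; 1 h RT; Kinase-Glo lum. Intermediate enzyme activity for dual inhibitor/activator qHTS.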
Numbers stand for hits; – = inactive; ? = inconclusive; · = no result shown. Unless noted, calls follow the shape of the dose curve; as a rule, active = well fitted curve in the direction sought with a large enough effect; inconclusive = small, poorly fitted or top-dose-only effect, or another doubt; inactive = no such curve, though single readings can be large; an effect the other way counts as inactive or inconclusive.

SMILES	Vif-APOBEC3G blk	Vif-A3F inh	IL-2 act	PKM2 act
O=C(Cc1ccc[nH]c1=O)c1ccc(F)cc1	–	·	·	·
O=C(Nc1cccc(C(F)(F)F)c1)c1cc(-c2ccc(Cl)s2)nc2ccccc12	–	–	·	·
Cc1ccc2nc(/C(C#N)=C\c3cc(O)ccc3[N+](=O)[O-])[nH]c2c1	?	–	–	–
Cn1c(SCC(=O)c2ccccc2F)nnc1C1CC1	–	–	–	31.6µM
Cc1ccc2nc(/C(C#N)=C/c3ccc(-c4cccc([N+](=O)[O-])c4)o3)[nH]c2c1	–	10µM	–	–
CCC(=O)Nc1ccc(-c2nnc(SCc3ccccc3)n2C)cc1	–	·	·	·
CC(C)(C)NC(=O)NC(=O)CSc1ncc(C(F)(F)F)cc1Cl	–	–	–	–
N#C/C(=C\c1ccc(N2CCOCC2)o1)c1ccccc1	?	?	–	?
CCOc1ccc(C(=O)c2cn(CC(=O)Nc3ccc(C)c(C)c3)c3ccc(OCC)cc3c2=O)cc1	–	–	·	·
Cc1ccc(-n2nc3c(N4CCCC(C(=O)NCc5ccccc5C)C4)nnc(C)c3c2C)cc1 (stereo unspecified)	–	12.6µM	·	·
CC(C)NC(=O)C1(C)CCN1C(=O)c1c(F)cccc1F (stereo unspecified)	–	·	–	·
C=CCN1C(=O)/C(=C2/Sc3ccc(OC)cc3N2CC)SC1=S	–	?	189.2	–
CCOC(=O)Cn1c(=O)c(-c2ccccc2N)nc2ccccc21	–	–	–	–
COCCCNC(=S)N1CCN(S(=O)(=O)c2ccc(OC)cc2)CC1	–	–	–	0.89µM
CN1C(=O)c2cccc3c(S(=O)(=O)Nc4ccccc4F)ccc1c23	–	–	–	11.2µM
CC(C)(C)n1ncc2c(=O)n(Cc3ccccc3C(F)(F)F)cnc21	–	·	·	·
O=C(CSc1ccccc1)N1CCN(S(=O)(=O)c2ccccc2)CC1	–	–	–	2.82µM
O=C(O)CSCC(=O)N1CCN(S(=O)(=O)c2ccccc2)CC1	–	–	–	–
Cn1c(SCC(=O)Nc2ccc(Cl)cn2)nnc1C1CC1	–	–	–	–
COc1cccc(CNC(=O)N2CCN(S(=O)(=O)c3ccc(C)cc3)CC2)c1	–	–	–	11µM
CCOC(=O)c1ccoc1CN1CCN(S(=O)(=O)c2ccc(C)c(C)c2)CC1	–	–	–	·
Cc1ccc(-c2cc(C(=O)N3CCN(c4ncccn4)CC3)c3cc(Br)ccc3n2)o1	–	–	–	8.9µM
O=C(CN(C1CC1)S(=O)(=O)c1ccc(S(=O)(=O)N2CCCCCC2)cc1)Nc1ccccc1	–	–	–	–
CC(=O)Nc1ccc(OCC(O)Cn2c(C)nc3ccccc32)cc1 (stereo unspecified)	–	–	–	–
COc1ccc(-n2c(=O)/c(=C\c3cccs3)s/c2=C(/C#N)C(=O)NCCN2CCOCC2)cc1	–	?	137	–
SMILES	Vif-APOBEC3G blk	Vif-A3F inh	IL-2 act	PKM2 act
Cc1csc(SCC(=O)N2CCN(S(=O)(=O)c3ccccc3)CC2)n1	–	–	–	31.6µM
COc1ccc(C)cc1Nc1n[n+](-c2ccccc2)c(-c2cc([N+](=O)[O-])cc(OC)c2O)s1	–	22µM	180	–
COc1ccc(OC)c(S(=O)(=O)N2CCCCCC2)c1	–	–	–	–
O=c1c2sccc2nc(SCc2cc(=O)n3cc(Br)ccc3n2)n1Cc1ccccn1	–	–	–	7.94µM
C/C(=N/NC(=O)CNC(=O)/C=C/c1ccco1)c1ccc(Cl)cc1	–	–	–	25µM
Cn1c(=O)c2c(-c3ccc(Br)cc3)n(Cc3ccc(F)cc3)cc2n(C)c1=O	–	–	·	·
O=C(CCN1C(=O)/C(=C/c2ccccc2)SC1=S)Nc1cccnc1	–	–	–	·
O=C(CCS(=O)(=O)c1cc(Br)cc2c1N(C(=O)C1CC1)CC2)Nc1ccc(F)cc1	–	–	·	·
Cc1csc(SCC(=O)N2CCN(S(=O)(=O)c3ccc(Cl)cc3)CC2)n1	–	–	–	?
CCOCCc1nnc(NC(=O)C(=O)c2cc(C)n(-c3cccc(Cl)c3)c2C)s1	–	–	·	·
O=C(O)c1ccccc1NS(=O)(=O)c1cccc(-n2sc3ccccc3c2=O)c1	–	–	–	2.51µM
O=C(N=c1ccn(-c2nc3ccccc3nc2NS(=O)(=O)c2ccccc2)cc1)c1ccccc1Cl	–	7.1µM	–	·
